From the supplement of paper PMC8728848
About 410 targets per protein were measured; listed, in parts, are those with the strongest signals and a random draw of the rest.

How the values were obtained:
Test in all cases: glycan array binding signal (z-score within array); higher = stronger binding
Details in all cases: glycan notation: IUPAC condensed, linker removed
Fuc(a1-2)Gal(b1-3)GalNAc = molecular target: Fuc(a1-2)Gal(b1-3)GalNAc
Method in brief: (§1)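 Glycan array data were curated from 3228 arrays in the Consortium for Functional Glycomics database and kept only where the protein sequence was available. Glycan names were converted to IUPAC-condensed notation, and columns mapping to the same glycan were averaged. The binding signal is a within-array Z-score, averaged across arrays of the same protein sequence at different concentrations or buffers and across linkers. Negative Z-scores can be read as non-binding.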

[1] = molecular target: Fuc(a1-2)Gal(b1-3)GlcNAc(b1-2)Man(a1-3)[Fuc(a1-2)Gal(b1-3)GlcNAc(b1-2)Man(a1-6)]Man(b1-4)GlcNAc(b1-4)GlcNAc
Method in brief: as §1

[2] = molecular target: Fuc(a1-2)Gal(b1-3)GlcNAc(b1-2)Man(a1-3)[Fuc(a1-2)Gal(b1-3)GlcNAc(b1-2)Man(a1-6)]Man(b1-4)GlcNAc(b1-4)[Fuc(a1-6)]GlcNAc
Method in brief: as §1

[3] = molecular target: Fuc(a1-2)Gal(b1-3)[Fuc(a1-4)]GlcNAc(b1-2)Man(a1-3)[Fuc(a1-2)Gal(b1-3)[Fuc(a1-4)]GlcNAc(b1-2)Man(a1-6)]Man(b1-4)GlcNAc(b1-4)GlcNAc
Method in brief: as §1

[4] = molecular target: Fuc(a1-2)Gal(b1-4)Fuc(a1-3)]GlcNAc(b1-2)Man(a1-3)[Fuc(a1-2)Gal(b1-4)[Fuc(a1-3)]GlcNAc(b1-2)Man(a1-6)]Man(b1-4)GlcNAc(b1-4)GlcNAc
Method in brief: as §1

[5] = molecular target: Fuc(a1-2)Gal(b1-4)[Fuc(a1-3)]GlcNAc(b1-3)GalNAc
Method in brief: as §1

[6] = molecular target: Fuc(a1-2)[GalNAc(a1-3)]Gal(b1-3)GalNAc(b1-3)Gal(a1-4)Gal(b1-4)Glc
Method in brief: as §1

[7] = molecular target: Fuc(a1-2)[GalNAc(a1-3)]Gal(b1-4)GlcNAc(b1-3)GalNAc
Method in brief: as §1

[8] = molecular target: Fuc(a1-2)[GalNAc(a1-3)]Gal(b1-4)[Fuc(a1-3)]GlcNAc
Method in brief: as §1

[9] = molecular target: Fuc(a1-3)[Gal3S(b1-4)]GlcNAc6S
Method in brief: as §1

[10] = molecular target: Fuc(a1-3)[GalNAc(b1-4)]GlcNAc
Method in brief: as §1

[11] = molecular target: Gal(a1-3)Gal(b1-4)GlcNAc(b1-2)Man
Method in brief: as §1

[12] = molecular target: Gal(a1-3)Gal(b1-4)GlcNAc(b1-6)GalNAc
Method in brief: as §1

[13] = molecular target: Gal(a1-3)[Gal(a1-4)]Gal(b1-4)GlcNAc
Method in brief: as §1

Gal(a1-6)Glc = molecular target: Gal(a1-6)Glc
Method in brief: as §1

[14] = molecular target: Gal(b1-3)GalNAc(b1-4)[Neu5Ac(a2-3)]Gal(b1-4)Glc
Method in brief: as §1

[15] = molecular target: Gal(b1-3)GlcNAc(b1-3)Gal(b1-4)GlcNAc(b1-2)[Gal(b1-3)GlcNAc(b1-3)Gal(b1-4)GlcNAc(b1-6)]Man(a1-6)[Gal(b1-3)GlcNAc(b1-3)Gal(b1-4)GlcNAc(b1-2)Man(a1-3)]Man(b1-4)GlcNAc(b1-4)[Fuc(a1-6)]GlcNAc
Method in brief: as §1

[16] = molecular target: Gal(b1-3)GlcNAc(b1-3)GalNAc
Method in brief: as §1

[17] = molecular target: Gal(b1-3)[Fuc(a1-4)]GlcNAc(b1-3)Gal(b1-4)GlcNAc
Method in brief: as §1

[18] = molecular target: Gal(b1-4)GlcNAc(b1-2)Man(a1-3)[Gal(b1-4)GlcNAc(b1-2)Man(a1-6)]Man(b1-4)GlcNAc(b1-4)GlcNAc
Method in brief: as §1

[19] = molecular target: Gal(b1-4)GlcNAc(b1-2)Man(a1-3)[GlcNAc(b1-2)Man(a1-6)]Man(b1-4)GlcNAc(b1-4)GlcNAc
Method in brief: as §1

[20] = molecular target: Gal(b1-4)GlcNAc(b1-2)Man(a1-3)[GlcNAc(b1-4)][Gal(b1-4)GlcNAc(b1-2)Man(a1-6)]Man(b1-4)GlcNAc(b1-4)GlcNAc
Method in brief: as §1

[21] = molecular target: Gal(b1-4)GlcNAc(b1-2)[Gal(b1-4)GlcNAc(b1-4)]Man(a1-3)[GlcNAc(b1-4)][Gal(b1-4)GlcNAc(b1-2)[Gal(b1-4)GlcNAc(b1-6)]Man(a1-6)]Man(b1-4)GlcNAc(b1-4)[Fuc(a1-6)]GlcNAc
Method in brief: as §1

[22] = molecular target: Gal(b1-4)GlcNAc(b1-3)Gal(b1-4)GlcNAc(b1-2)[Gal(b1-4)GlcNAc(b1-3)Gal(b1-4)GlcNAc(b1-6)]Man(a1-6)[Gal(b1-4)GlcNAc(b1-3)Gal(b1-4)GlcNAc(b1-2)Man(a1-3)]Man(b1-4)GlcNAc(b1-4)GlcNAc
Method in brief: as §1

[23] = molecular target: Gal(b1-4)GlcNAc(b1-3)Gal(b1-4)GlcNAc(b1-2)[Gal(b1-4)GlcNAc(b1-3)Gal(b1-4)GlcNAc(b1-6)]Man(a1-6)[Gal(b1-4)GlcNAc(b1-3)Gal(b1-4)GlcNAc(b1-2)Man(a1-3)]Man(b1-4)GlcNAc(b1-4)[Fuc(a1-6)]GlcNAc
Method in brief: as §1

[24] = molecular target: Gal(b1-4)GlcNAc(b1-3)Gal(b1-4)GlcNAc(b1-3)Gal(b1-4)GlcNAc(b1-3)Gal(b1-4)GlcNAc(b1-2)Man(a1-3)[Gal(b1-4)GlcNAc(b1-3)Gal(b1-4)GlcNAc(b1-3)Gal(b1-4)GlcNAc(b1-3)Gal(b1-4)GlcNAc(b1-2)Man(a1-6)]Man(b1-4)GlcNAc(b1-4)[Fuc(a1-6)]GlcNAc
Method in brief: as §1

[25] = molecular target: Gal(b1-4)GlcNAc(b1-3)Gal(b1-4)GlcNAc(b1-3)Gal(b1-4)GlcNAc(b1-3)Gal(b1-4)GlcNAc(b1-3)Gal(b1-4)GlcNAc(b1-2)Man(a1-3)[Gal(b1-4)GlcNAc(b1-3)Gal(b1-4)GlcNAc(b1-3)Gal(b1-4)GlcNAc(b1-3)Gal(b1-4)GlcNAc(b1-3)Gal(b1-4)GlcNAc(b1-2)Man(a1-6)]Man(b1-4)GlcNAc(b1-4)GlcNAc
Method in brief: as §1

B1: LlpA1 (Pseudomonas fluorescens), Q4KHC3 (protein)
chain: MGSSHHHHHHSSGLVPRGSHMAWIRYDFTDNGSSVLPARYYMAPNQYLQSPNKRFKLLFQADGNLALYDGAQLAWVADQNTPFTNVSKGNKKDPMMVFMNYGFVLDDPLRGRIWSTTPSDPTMGSREDASLRAFTQVQDDGNIVTVDTIPHWYAPNGRVFTPAVGAAMIIGGTTELVPGQFYSAGEHSLVFQGDGNLVVYGPNSSVIWATYTQNKGGVRCVMQEDGNLVIYAANNGVVWQSGTGGHPGATIRLQANGSFTIVTERPVWARFGYTPTIKPPRVFYPDHKWKTGSYTWNNVF
- glycan array binding signal (z-score) (Fuc(a1-2)Gal(b1-3)GalNAc): -0.757
- glycan array binding signal (z-score) [1]: 3.75
- glycan array binding signal (z-score) [2]: -0.133
- glycan array binding signal (z-score) [3]: 3.21
- glycan array binding signal (z-score) [4]: 3.1
- glycan array binding signal (z-score) [5]: 2.56
- glycan array binding signal (z-score) [6]: 0.171
- glycan array binding signal (z-score) [7]: -0.468
- glycan array binding signal (z-score) [8]: 0.114
- glycan array binding signal (z-score) [9]: -0.653
- glycan array binding signal (z-score) [10]: -0.611
- glycan array binding signal (z-score) [11]: -0.521
- glycan array binding signal (z-score) [12]: 0.065
- glycan array binding signal (z-score) [13]: 2.71
- glycan array binding signal (z-score) (Gal(a1-6)Glc): 0.047
- glycan array binding signal (z-score) [14]: -0.058
- glycan array binding signal (z-score) [15]: 0.631
- glycan array binding signal (z-score) [16]: -0.529
- glycan array binding signal (z-score) [17]: -0.53
- glycan array binding signal (z-score) [18]: -0.071
- glycan array binding signal (z-score) [19]: 0.504
- glycan array binding signal (z-score) [20]: -0.797
- glycan array binding signal (z-score) [21]: 2.29
- glycan array binding signal (z-score) [22]: 2.3
- glycan array binding signal (z-score) [23]: 1.19
- glycan array binding signal (z-score) [24]: 1.12
- glycan array binding signal (z-score) [25]: 2.15
